Bioassay records deposited in PubChem by National Center for Advancing Translational Sciences (NCATS).
The sample as a whole holds a higher share of hits than the screen did.
Pf Dd2 inh = blocks in vitro growth of P. falciparum Dd2; Potency, µM (highest dose often 28.9 µM), usual class: inhibitors; actives 4.3% (n = 120,000); P. falciparum Dd2 growth, SYBR Green, 72 h; active = well fitted inhibition curve with a large enough effect; also: nearly all actives have a fitted effect of over 65% in size
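Readout: SYBR Green fluorescence, 485 nm excitation, 535 nm emission, after ~16 h lysis at 37C. Before that, Dd2-infected red cells (2.5% hematocrit) grew 72 h with compound, 29 uM top final concentration.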
A number is an active result; - = inactive; [ ] = remark or other dose.

SMILES | Pf Dd2 inh
O=C(CCC[C@@H]1[C@H]2CCCN3CCC[C@@H](CN1C(=O)C1(c4ccccc4)CC1)[C@@H]23)NCC1CC1 | 12.6µM
Cc1ccc(NC(=O)Cn2c(-c3ccc(F)cc3)nc(C)c(CCO)c2=O)c(Cl)c1 | -
COCCN1CC(C(=O)N(C)Cc2ccc(OC)c3ncccc23)CCC1=O (centres undefined) | -
CC(=O)C1=C(c2ccc(Cl)cc2)N(C(C)=O)n2c(nnc2C2CCCCC2)S1 | 1µM
CCOC1CCOC2(CCN(C(=O)c3ccn(CC)n3)CC2)C1 (centres undefined) | -
COc1ccc(N2CCN(c3nc(C(=O)NCc4cccc(C)c4)cs3)CC2)cc1 | 3.16µM
Cc1ccc(C(=O)N2CCN(c3cc(C(F)(F)F)nc(C)n3)CC2)cc1 | -
C=CCNC(=O)C1CC(c2cccc(C)c2)CN(C(=O)NCCCC)C1 (centres undefined) | -
CC(C)(C)OC(=O)N1CCC(c2c(C(=O)NCCN3CCCC3)cnn2-c2ccc(Cl)cc2)CC1 | 7.1µM
CCOc1ccc(-c2nnc(SCC(=O)c3ccccc3)n2-c2ccccc2)cc1 | -
CC1CCC(NC(=O)c2ccc3c(c2)N(Cc2cccc(Cl)c2)C(=O)c2ccccc2S3(=O)=O)CC1 (centres undefined) | 11µM
Cc1nc2c(-c3ccccc3)c(C)[nH]n2c(=O)c1Cc1ccc(Br)cc1 | 7.94µM
Cc1cc(C)cc(-c2ccc(CN)cc2)c1 | 11.2µM
CCn1cc(S(=O)(=O)c2ccccc2)c(=O)c2cc(F)c(F)cc21 | -
CC(C)NC(=O)NC[C@H]1O[C@@H]2C[C@@H](CC(=O)NCc3cnn(C)c3)O[C@@H]2[C@@H]1O | -
CC(=O)N[C@H](C)c1onc(-c2ccc(Cl)cc2)c1C(=O)O | -
CC(C)(C)c1ccc2c(c1)N(CC(=O)NCCCN1CCN(c3ccccc3F)CC1)C(=O)CO2 | -
COC(=O)CC[C@H]1CNC(=O)[C@@H]2[C@@H](CCN2S(C)(=O)=O)N1C | -
N#Cc1ccccc1CN1CCNc2nc(CNCc3ccc4c(c3)OCO4)n(Cc3ccccc3)c2C1=O | 6.3µM
CCNC(=O)CCc1c(C)nn(-c2ccc(F)cc2)c1Oc1ccccc1 | -
O=c1cc(CN2CCCC(CCc3ccccc3C(F)(F)F)C2)[nH]c(=O)[nH]1 (centres undefined) | -
O=C(c1ccccn1)N1CC(=O)N(C2CCCCC2)CC(OCc2ccccc2)C1 (centres undefined) | -
CC(C)c1noc(CN2CCCC(c3nccn3Cc3ccccc3)C2)n1 (centres undefined) | -
CCCCNC(=O)CC1N=C2c3ccccc3N=C(SCC(=O)NCc3ccccc3Cl)N2C1=O (centres undefined) | 10µM
COCCOC1CCOC2(CCN(C(=O)Cc3c(C)noc3C)CC2)C1 (centres undefined) | -
SMILES | Pf Dd2 inh
CN(C)c1cccc(-c2cnc3[nH]cc(CC(=O)NCc4cccnc4)c3c2)c1 | 8.91µM
CS(=O)(=O)N1CCC(C2CCN(C(=O)C3CC=CCC3)C2)CC1 (centres undefined) | -
COc1cccc(OCc2nc3c(n2Cc2ccccc2)C(=O)N(C)CCN3)c1 | -
Cc1cccc(C)c1OCCCCn1c(C2CC(=O)N(c3ccc(F)cc3)C2)nc2ccccc21 (centres undefined) | -
Cn1ccc2c(C(=O)NCc3cccnc3)nc(-c3ccc(CO)cc3)cc21 | -
O=C(C1CCCC1)N1CCCCCC1c1nc(-c2ccncc2)no1 (centres undefined) | -
COCC1CCN(Cc2cc3ccc(OC)cc3nc2-c2cccc(C)c2)C1 (centres undefined) | 11.2µM
COCCN1CCC(N2CCN(S(=O)(=O)c3cc(F)ccc3C)CC2)C1=O (centres undefined) | -
Cc1ccc(C2Cn3nnc(C(=O)N4CCC(C(=O)Nc5ccc(F)cc5)CC4)c3CO2)cc1 (centres undefined) | -
COc1ccc(-c2nc(C3CC3)nc3c2CN(S(=O)(=O)c2cccc(OC)c2)CC3)cc1 | -
C#CC(C)(CC)NC(=O)c1cnn2c(C(F)F)cc(-c3ccccc3OC)nc12 (centres undefined) | -
Cc1cccc2c1nc1n2[C@@H](CNS(=O)(=O)Cc2ccccc2)COC1 | -
CC(=O)N1CCC(N2CC3(C2)C(=O)N(CCCN2CCCC2=O)C(=O)[C@@H]2C[C@@H](O)CN23)CC1 | -
CCCC(=O)N1CCC(O)(c2ccccc2)[C@H](N2CCCC2)C1 (some centres undefined) | -[5.79 µM]
Cc1cc(-c2nc3ncccc3o2)ccc1NC(=O)COc1cc(C)c(Cl)c(C)c1 | -
Cc1noc([C@@H](C)NC(=O)Nc2cccnc2)c1C(=O)O | -
CC(=O)N1CCCn2nc(C)c(-c3ccccc3OCc3ccccc3)c21 | -
Cc1cc(C[C@@H]2COC[C@@H]2NC(=O)COc2cccc(C)c2C)on1 | -
CN(C)CCNC(=O)C[C@@H]1CCNC[C@@H]1Cc1cc(-c2ccc(C(C)(C)C)cc2)on1 | -
CCCNC(=O)[C@@H]1Cc2c[nH]c3cccc(c23)[C@H](CC(C)C)N1 | -
COc1cccc(CC(=O)N2CCCC3(C2)NC(=O)N(Cc2ccc(Cl)cc2)C3=O)c1 (centres undefined) | -
CC(C)CC(=O)N[C@H](C)c1onc(-c2cccnc2)c1C(=O)O | -
CC(C)N1C(=O)C2(CCCCC2)C1C(=O)N1CCN(C)CC1 (centres undefined) | -
COc1ccccc1OCCNC(=O)CCC1CCN(C(=O)c2ccccc2)CC1 | -
N#Cc1ccc(C(=O)N2CCC3(CC2)NC(=O)N(Cc2ccccc2Cl)C3=O)cc1 | 2.51µM
SMILES | Pf Dd2 inh
CCCCNC(=O)c1c(C)oc2ncn(CC(C)C)c(=O)c12 | -
CN(C)c1ccc(CNC2(Cc3cc(-c4cccc(O)c4)on3)COC2)cc1 | -
COCCNC(=O)C(C)[C@@H]1CC[C@@]2(C)CC[C@H](NC(=O)CCOC)[C@@H](C)[C@@H]2[C@H]1O (some centres undefined) | -
CCCN(CCC)CCCNC(=O)c1cc2c(=O)[nH]c3ccccc3c2n1C | -
O=C(NCc1cccnc1)C1=NOC2CN(C(=O)C3CC3)CC12 (centres undefined) | -
Cc1ccc(NC(=O)NC[C@H]2O[C@@H](CC(=O)NCCN(C)C)[C@H](O)[C@@H]2O)cc1 | -
COc1cccc(-c2cc(C(=O)N3CCC4(CC3)[C@H](O)C[C@@H]4OC)[nH]n2)c1 | -
CCC(CC)C(=O)Nc1ccc([C@H]2OCC(=O)N(C)[C@@H]2CO)cc1 | -
CCCCc1cc(C[C@H]2CNCC[C@H]2CC(=O)NCc2ccccc2)no1 | -
COc1ccc(NC(=O)c2ccc3c(c2)OCCN(Cc2ncccn2)C3)cc1F | -
O=C(c1cccnc1)N1CCC(c2noc(-c3cnccn3)n2)C1 (centres undefined) | -[5.79 µM]
CNC(=O)[C@@H]1C[C@H](Oc2ccccc2)CN1C(=O)Cn1c(=O)oc2ccccc21 | -
COC[C@@H]1CN(S(=O)(=O)c2ccc(C)cc2)C[C@H]1c1ccncc1 | -
CCOCc1nc(C2CCCN(C(=O)c3ccoc3)C2)no1 (centres undefined) | -
CCCn1cc(C2CCN(S(=O)(=O)c3ccccc3Cl)CC2)c2ccccc21 | -
CCOc1cc(=O)n2c(c1C(=O)NCc1cc(OC)ccc1OC)CCCC2 | -
c1ccc(-c2nc(NCc3cc4n(n3)CCCNC4)c3ccccc3n2)cc1 | 7.94µM
CC(C)c1ccc(CN2C[C@@H]3C(=O)N(Cc4ccc5c(c4)OCO5)C(=O)[C@@H]3C2)cc1 | -
COc1cc(N2CCC(CO)(Cc3ccccc3C(F)(F)F)CC2)ncn1 | -
O=C1C(c2ccc(F)cc2)N(Cc2ccccc2Cl)C(=O)CN1C1CCCCC1 (centres undefined) | -
COc1ccc(N2C(=O)CSC23C(=O)N(CC(N)=O)c2ccccc23)cc1 (centres undefined) | -
CCc1noc(-c2cn(C3CCN(C(=O)c4ccc(C)cc4)CC3)nn2)n1 | -
CCc1cccc2c(C(CC(=O)NCc3ccco3)c3ccc(C)cc3)c[nH]c12 (centres undefined) | -
CC(=O)N1CCC(NC[C@@H]2C=C(C)[C@H](Cc3nc4ccc(C)cc4[nH]3)C[C@H]2C(C)C)CC1 | 11µM
O=C(N[C@H]1CCN2C(=O)c3ccccc3NC(=O)[C@@H]2C1)c1ccccc1 | -
COc1ccc(N2CCN(C(=O)c3oc4ccccc4c3NC(=O)c3ccccc3OC)CC2)cc1 | -
Cc1cccc(N(C)C(=O)C(Cc2ccccc2)NS(=O)(=O)c2cccc3nsnc23)c1 (centres undefined) | -
O=C(COc1ccccc1)NC[C@H]1O[C@H](Cc2cc(-c3ccccc3)on2)CC[C@@H]1O | -
